The text below walks through data of PubChem BioAssay (NCATS).

The nature of assay [1]: AP1 Signaling Pathway (AID 357).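 Note: ME-180 reporter cells stimulated with EGF at its EC50 level; % is set by controls: 0 for no effect and ±100 for the full control effect.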 The gist of the method: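 AP-1-bla ME-180 cells, Opti-MEM + 0.5% dialyzed FBS, plated overnight 37 °C. Cpd titration + EC50 EGF, 5 h 37 °C. CCF4 2.5 h RT; ex 405, em 460/530 ratio → %activity, AC50.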
Assay [2] is described as follows: NFAT Signaling Pathway (AID 444).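 Note: carbachol stimulus at about its EC50 of 1 µM final; % is set by controls: 0 for no effect and ±100 for the full control effect.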 The settings on record: Jurkat NFAT-bla M1, carbachol, beta-lactamase ratio, 5 h; at 17.2 µM (top of the series). In a few lines:
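Jurkat cells carrying an NFAT-driven β-lactamase reporter and co-transfected muscarinic M1 receptor were treated with compound plus carbachol (1 uM final, an EC50 level) for 5 h at 37 °C. CCF4 loading followed for 1 h at RT; 460/530 nm ratio gave %activity.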

Assay [3] can be described thus: Stat Signaling Pathway (AID 446).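 Note: ME-180 cervical cancer cells given 40 pM IL-6 alongside compound; SIE-controlled beta-lactamase reporter measured as 460/530 nm FRET emission ratio; % is set by controls: 0 for no effect and ±100 for the full control effect.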 The gist of the method:
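Emission at 460 and 530 nm (excitation 405 nm) reports SIE-controlled beta-lactamase in ME-180 cells. Cells received compound with 40 pM IL-6 for 5 hrs at 37 C; data scaled between 300 pM IL-6 and 125 nM JAK-inhibitor controls.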

In assay [4] the target is Glucocorticoid receptor (Homo sapiens) (UniProt P04150). Kind of assay: GR-GFP Redistribution (AID 450;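 active = compounds whose dose series gives a full or clear partial fitted curve of increased nuclear translocation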; note: potency is the fitted concentration of half-maximal effect). The following applies: U2OS GR-GFP nuclear translocation, laser cytometry, 2 h.
In assay [5] the target is Mitogen-activated protein kinase 10 (Mus musculus) (UniProt Q61831). Kind of assay: JNK3 AlphaScreen Assay (AID 530).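 Note: kinase came from lysate of stimulated human HepG2 cells; signal reports phosphorylation of biotinylated GST-cJun 1-79 at Ser73 with 10 µM ATP; % is set by controls: 0 for no effect and ±100 for the full control effect.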 In a few lines: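 Biotinylated GST-cJun(1-79) served as substrate for JNK3 in HepG2 lysates stimulated with IL-1beta and TNF-alpha. ATP was 10 uM final, pH 7.6. Ser73 phosphorylation was quantified by AlphaScreen (680 nm excitation).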
(Alpha assays give light when donor and acceptor beads are brought close together.)

The target in assay [6] is 3',5'-cyclic-AMP phosphodiesterase 4B (Homo sapiens) (UniProt Q07343). The experiment in a line: qHTS Assay for Inhibitors of PDE-IV (AID 607; active = well fitted activation curve with a large enough effect in the main read-out, with a control signal flat, not every such curve was filed as active; note: % of control where 0% means no effect). In a few lines: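 The readout is membrane depolarisation from a cAMP-sensing CNG channel, detected with a potential dye at ex 535/em 590. Cells were HEK293-derived (endogenous PDE-IV) at 1000 cells/well, titrated up to 22.9 uM final.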
Background: qHTS replaces the single test concentration by a dilution series.

The nature of assay [7]: qHTS Assay for Lipid Storage Modulators (AID 1519; calls by dose curve). The settings on record: Drosophila S3 cells, BODIPY lipid droplet/cell ratio, laser cytometry, cells loaded with oleic acid; for activity change, negative = inhibition: at 25.7 µM (top of the series). In a few lines:
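Cells seeded at 5,000 per well were treated with compounds over a concentration series and loaded with oleic acid (400 uM, as added). Lipid droplet fluorescence (488 nm excitation, 500-530 nm channel) was read by laser-scanning cytometry and normalized to 20 uM Triacsin C.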

Assay [8] has as its target Cytochrome P450 1A2 (Homo sapiens) (UniProt P05177). The experiment in a line: p450-cyp1a2 (AID 410; calls by dose curve; note: potency is the fitted concentration of half-maximal effect;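 for activity change, negative = inhibition: -100% = full effect of reference inhibitor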). The gist of the method:
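Read-out is luminescence from luciferin produced by CYP1A2 demethylation of Luciferin-ME (100uM, at Km). Detection reagent stopped the 60 min NADPH-dependent reaction; signals were normalized to 57 uM furafylline.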

Assay [9] concerns the target Glucocorticoid receptor (Homo sapiens) (UniProt P04150). The experiment in a line: GR-EFC Redistribution (AID 451; calls by dose curve; note: potency is the fitted concentration of half-maximal effect). The following applies: CHO-K1 GR-EFC translocation, beta-gal luminescence, 2 h. In a few lines:
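CHO-K1 cells stably expressing nuclear-localized β-gal enzyme acceptor and GR fused C-terminally to the enzyme donor fragment; ligand-driven nuclear translocation restores β-gal by complementation. Compounds titrated up to 46 uM final, 2 h at 37 °C; luminescence read.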

For assay [10], the target named is Ubiquitin carboxyl-terminal hydrolase 1 (Homo sapiens) (UniProt O94782). The experiment in a line: Inhibitors of USP1/UAF1: Pilot qHTS (AID 504865; active = well fitted curve in the direction sought with a large enough effect; an effect the other way counts as inactive or inconclusive; note: nearly all actives have a fitted effect of over 35% in size; note: potency is the fitted concentration of half-maximal effect). In a few lines: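 Kinetic fluorescence assay: 1nM USP1/UAF1, 15 min compound preincubation, then 150nM Ub-Rho; 480/540 nm.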
Assay [11] addresses Cytochrome P450 3A4 (Homo sapiens) (UniProt P08684). The experiment in a line: qHTS Assay for Activators of Cytochrome P450 3A4 (AID 885; active = well fitted curve in the direction sought with a large enough effect; an effect the other way counts as inactive or inconclusive; note: nearly all actives have a fitted effect of over 65% in size). The gist of the method:
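Activators are scored by enhanced luminescence from CYP3A4 conversion of luciferin-PPXE (25uM, equal to KM) to luciferin, after 60 min at RT with an NADPH-regenerating system.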

Where [12] appears, read: measured here: cell count channel max response.
[13] abbreviates: measured here: lipid channel max response.

Values joined by “and” are separate entries in the source; they are usually repeats but may differ in a detail not shown here. Identical values can stand only once. Records with an inconclusive call do not appear. Active and inactive are the calls of the source. Unless noted, calls come from the whole dose curve; as a rule, active = well fitted curve in either direction with a large enough effect (not every such curve was filed as active); inconclusive = small, poorly fitted or top-dose-only effect, or another doubt; inactive = flat fitted curve, though single readings scatter.

Sequence of 3',5'-cyclic-AMP phosphodiesterase 4B (Homo sapiens) (Q07343 whole entry, looked up): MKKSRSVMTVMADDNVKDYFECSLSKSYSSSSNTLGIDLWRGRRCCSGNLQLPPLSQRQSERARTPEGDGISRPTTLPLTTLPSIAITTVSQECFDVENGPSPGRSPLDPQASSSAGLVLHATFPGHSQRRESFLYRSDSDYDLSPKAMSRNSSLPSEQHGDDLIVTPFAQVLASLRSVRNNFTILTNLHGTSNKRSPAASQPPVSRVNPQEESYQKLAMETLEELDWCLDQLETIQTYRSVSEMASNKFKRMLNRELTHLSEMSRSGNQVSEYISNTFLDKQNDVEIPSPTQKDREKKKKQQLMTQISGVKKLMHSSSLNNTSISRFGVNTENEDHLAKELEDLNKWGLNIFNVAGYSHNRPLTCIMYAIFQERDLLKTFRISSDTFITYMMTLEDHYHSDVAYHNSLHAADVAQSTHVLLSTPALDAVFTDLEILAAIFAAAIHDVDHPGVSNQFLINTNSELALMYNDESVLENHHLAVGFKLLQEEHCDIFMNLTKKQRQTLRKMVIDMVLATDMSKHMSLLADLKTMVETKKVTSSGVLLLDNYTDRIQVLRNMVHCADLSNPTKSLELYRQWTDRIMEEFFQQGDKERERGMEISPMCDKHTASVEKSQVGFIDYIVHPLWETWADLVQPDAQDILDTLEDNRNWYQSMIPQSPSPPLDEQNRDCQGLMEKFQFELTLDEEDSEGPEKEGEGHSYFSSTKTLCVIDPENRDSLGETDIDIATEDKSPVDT
Sequence of Cytochrome P450 1A2 (Homo sapiens) (P05177 whole entry, looked up): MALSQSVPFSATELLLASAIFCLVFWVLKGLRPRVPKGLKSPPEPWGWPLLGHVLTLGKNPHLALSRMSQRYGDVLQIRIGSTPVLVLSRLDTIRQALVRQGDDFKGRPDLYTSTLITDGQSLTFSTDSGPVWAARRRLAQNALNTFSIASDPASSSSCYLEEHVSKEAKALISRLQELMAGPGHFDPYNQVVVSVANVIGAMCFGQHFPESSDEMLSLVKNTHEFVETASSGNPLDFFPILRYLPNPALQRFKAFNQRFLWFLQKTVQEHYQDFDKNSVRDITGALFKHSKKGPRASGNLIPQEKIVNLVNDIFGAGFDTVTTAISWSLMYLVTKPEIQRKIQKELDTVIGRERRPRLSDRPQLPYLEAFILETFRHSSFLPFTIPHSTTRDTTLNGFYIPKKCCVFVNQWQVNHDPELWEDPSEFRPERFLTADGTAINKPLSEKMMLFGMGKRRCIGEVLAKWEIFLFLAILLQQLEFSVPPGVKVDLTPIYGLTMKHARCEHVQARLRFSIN
Sequence of Ubiquitin carboxyl-terminal hydrolase 1 (Homo sapiens) (O94782 whole entry, looked up): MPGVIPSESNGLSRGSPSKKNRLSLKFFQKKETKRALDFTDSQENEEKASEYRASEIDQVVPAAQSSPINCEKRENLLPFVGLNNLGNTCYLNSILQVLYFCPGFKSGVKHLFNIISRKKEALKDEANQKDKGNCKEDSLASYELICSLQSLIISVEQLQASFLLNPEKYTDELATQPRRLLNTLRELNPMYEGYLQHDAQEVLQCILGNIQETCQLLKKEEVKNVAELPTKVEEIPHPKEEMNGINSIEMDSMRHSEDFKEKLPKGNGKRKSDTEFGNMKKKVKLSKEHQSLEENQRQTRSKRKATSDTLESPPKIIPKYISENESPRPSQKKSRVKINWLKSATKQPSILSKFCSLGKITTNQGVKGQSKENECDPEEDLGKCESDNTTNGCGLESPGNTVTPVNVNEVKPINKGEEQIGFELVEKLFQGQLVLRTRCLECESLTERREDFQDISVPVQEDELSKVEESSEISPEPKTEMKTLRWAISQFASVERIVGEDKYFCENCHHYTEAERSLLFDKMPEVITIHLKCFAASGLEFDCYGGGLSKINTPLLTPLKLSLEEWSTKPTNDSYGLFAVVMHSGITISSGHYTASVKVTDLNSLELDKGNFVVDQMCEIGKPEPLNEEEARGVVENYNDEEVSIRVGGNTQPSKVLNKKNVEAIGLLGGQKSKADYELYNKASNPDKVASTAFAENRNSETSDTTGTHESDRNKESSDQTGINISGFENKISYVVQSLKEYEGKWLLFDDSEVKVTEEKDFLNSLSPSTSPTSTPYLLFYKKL
Sequence of Glucocorticoid receptor (Homo sapiens) (P04150 whole entry, looked up, the tested form may be a part): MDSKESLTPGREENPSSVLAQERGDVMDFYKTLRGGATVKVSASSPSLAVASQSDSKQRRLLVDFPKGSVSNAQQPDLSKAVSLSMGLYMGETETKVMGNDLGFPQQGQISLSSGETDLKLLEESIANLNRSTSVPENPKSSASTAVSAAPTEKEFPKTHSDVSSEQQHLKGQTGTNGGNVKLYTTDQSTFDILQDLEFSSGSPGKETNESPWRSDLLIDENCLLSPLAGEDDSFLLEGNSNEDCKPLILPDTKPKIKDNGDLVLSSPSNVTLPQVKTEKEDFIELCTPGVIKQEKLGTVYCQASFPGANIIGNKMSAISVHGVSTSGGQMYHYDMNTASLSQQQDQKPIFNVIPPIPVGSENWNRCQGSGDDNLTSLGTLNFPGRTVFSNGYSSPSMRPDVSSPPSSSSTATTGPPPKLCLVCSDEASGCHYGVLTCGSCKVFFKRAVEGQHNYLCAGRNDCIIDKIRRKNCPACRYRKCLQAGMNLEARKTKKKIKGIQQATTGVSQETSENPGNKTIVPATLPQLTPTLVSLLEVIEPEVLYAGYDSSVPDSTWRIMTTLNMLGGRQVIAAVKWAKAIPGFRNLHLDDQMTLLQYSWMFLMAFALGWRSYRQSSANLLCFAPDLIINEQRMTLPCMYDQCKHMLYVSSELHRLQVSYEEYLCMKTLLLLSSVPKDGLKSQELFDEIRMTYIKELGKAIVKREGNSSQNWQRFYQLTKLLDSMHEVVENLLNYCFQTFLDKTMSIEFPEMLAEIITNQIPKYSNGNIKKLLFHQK
Sequence of Cytochrome P450 3A4 (Homo sapiens) (P08684 whole entry, looked up): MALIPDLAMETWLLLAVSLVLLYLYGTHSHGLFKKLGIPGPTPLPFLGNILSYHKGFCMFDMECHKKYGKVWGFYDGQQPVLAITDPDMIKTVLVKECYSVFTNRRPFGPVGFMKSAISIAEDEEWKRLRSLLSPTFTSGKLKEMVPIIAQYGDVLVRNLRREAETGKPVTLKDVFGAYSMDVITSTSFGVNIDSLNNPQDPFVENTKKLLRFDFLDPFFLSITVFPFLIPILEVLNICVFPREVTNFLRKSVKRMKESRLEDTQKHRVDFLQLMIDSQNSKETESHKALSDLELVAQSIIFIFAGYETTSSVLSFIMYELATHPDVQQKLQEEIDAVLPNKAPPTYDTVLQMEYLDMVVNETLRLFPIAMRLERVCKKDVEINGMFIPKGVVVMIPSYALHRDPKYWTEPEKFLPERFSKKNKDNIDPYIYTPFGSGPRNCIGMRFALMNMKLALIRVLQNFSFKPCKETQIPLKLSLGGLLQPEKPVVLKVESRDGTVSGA

Take `C#C[C@@]1(O)CC[C@@H]2[C@@H]3CCC4=CC(=O)CC[C@@]4(C)[C@H]3CC[C@]21C`: the result in assay [1], in assay [3] and in [5] was inactive. Also, the activity change, negative = inhibition in assay [2] is -15.1% (inactive); in assay [7] it was -1.74% (inactive). Further, the Potency in [4] was 0.155 µM (active). In assay [6], the Potency result was “inactive”. Besides, the max response in [7] (setting [12]) was -8.16%; in assay [7] (setting [13]), -11.2%.

For `CO[C@@H](C)[C@](O)(C(=O)OCC1=CCN2CC[C@@H](O)[C@H]12)C(C)C`, the outcome in [1], in [3] and in assay [5] was inactive. Also, the Potency result in [8], in [6] and in [10] was “inactive” each time. Besides, the Potency in [4] and in assay [9] was > 20.6 µM (inactive) in each case. Moreover, the activity change, negative = inhibition in assay [7] is -0.0062% (inactive). The max response is -11.3% in assay [7] (setting [12]) and -10.6% in assay [7] (setting [13]).

Consider `C(#CCN1CCCC1)CN1CCCC1`, for which the molecule was classed as inactive in assay [1], in assay [3] and in assay [5]. In addition, the Potency entry in assay [8], in [6] and in assay [10] was “inactive” throughout. Moreover, the Potency in assay [4] was > 20.6 µM (inactive). The activity change, negative = inhibition in assay [7] was 0.99% (inactive). Moreover, the max response in [7] (setting [12]) was found to be 10.9%; in assay [7] (setting [13]) it was 10.3%.

`CN1CC[C@]2(C)c3cc(O)ccc3N(C)[C@@H]12`: the molecule was classed as inactive in assay [1], in [3] and in assay [5]. The Potency in [8] is 15.8 µM (active) and 31.6 µM (active); in assay [4], > 46 µM (inactive) and > 20.6 µM (inactive); in assay [9] it was > 46 µM (inactive) and > 20.6 µM (inactive); in assay [10] it was 2.82 µM (active). Further, the Potency entry in assay [6] and in assay [11] was “inactive” each time. Also, the activity change, negative = inhibition in [7] was -1.57% (inactive). The max response in [7] (setting [12]) was -15.4%; in [7] (setting [13]), -17.5%.

In the case of `C=C(C)[C@H]1[C@H]2OC(=O)[C@@H]1[C@]1(O)C[C@H]3O[C@]34C(=O)O[C@H]2[C@@]14C`, the call in assay [1], in assay [3] and in [5] was inactive. The activity change, negative = inhibition is -0.55% (inactive) in assay [2] and -0.482% (inactive) in assay [7]. Moreover, the Potency in assay [4] and in [9] was > 20.6 µM (inactive) in each case. Moreover, the Potency result in assay [6] and in [10] was “inactive” in each case. The results for the max response in assay [7] (setting [12]) and in assay [7] (setting [13]) were -3.6% and -3.43%, respectively.

`C=C[C@]12CN(C)[C@H]3C1[C@@]1(C(=O)Nc4ccccc41)[C@H]1C[C@H]2[C@H]3CO1`: the molecule was classed as inactive in [1], in assay [3] and in [5]. For the same molecule, the Potency result in assay [8], in assay [6] and in assay [10] was “inactive” each time. Besides, the Potency in assay [4] was > 20.6 µM (inactive). Also, the activity change, negative = inhibition in [7] was -5.3% (inactive). Also, the max response is -11.8% in [7] (setting [12]) and -17.8% in assay [7] (setting [13]).

As to `COc1cc2c(cc1O)[C@H]1Cc3ccc(OC)c(O)c3CN1CC2`, the molecule was classed as inactive in assay [1], in assay [3] and in assay [5]. Further, the Potency in [8] was 15.8 µM (active); in assay [4], > 20.6 µM (inactive); in assay [9], > 20.6 µM (inactive); in assay [10] it was 10 µM (active). Moreover, the Potency result in [6] and in assay [11] was “inactive” in each case. Also, the activity change, negative = inhibition in assay [7] was -1.48% (inactive). For the same molecule, the max response in assay [7] (setting [12]) is -2.59%; in assay [7] (setting [13]) it was -3.7%.
